Results reported in PubChem BioAssay (NCI).
This is part of a sample that, as a whole, favours compounds with a hit. Of some 79,000 tested, about 15% had one in any assay. A number with no mark means an inactive call. Calls of active or inactive are those of the source. Rule as the data show it: active = growth inhibition above about 70%; inactive = the rest.

Experiments:
[1] = NCI Yeast Anticancer Drug Screen. Data for the rad50 strain (AID 155);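 also: 0% = growth of vehicle-only cultures of the same strain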; conditions: S. cerevisiae rad50 strain growth inhibition, stronger effect = higher value
In short: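 A DNA repair-deficient yeast mutant serves as the test organism; compound-induced growth inhibition is calculated against vehicle-treated cells.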

[2] = NCI Yeast Anticancer Drug Screen. Data for the mec2-1 strain (AID 157); conditions: S. cerevisiae mec2-1 strain, stronger effect = higher value
In short: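 Yeast mec2-1 mutant treated with compound. Readout: growth inhibition vs vehicle controls.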

[3] = NCI Yeast Anticancer Drug Screen. Data for the sgs1 mgt1 strain (AID 161);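 also: 0% = growth of cultures given vehicle only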; conditions: S. cerevisiae sgs1 mgt1 strain, stronger effect = higher value
In short: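 Test agents were incubated with a DNA-repair-mutant yeast strain. Growth was then read and compared against vehicle-treated controls.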

[4] = NCI Yeast Anticancer Drug Screen. Data for the cln2 rad14 strain (AID 165);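 also: 0% = growth equal to vehicle treated cultures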; conditions: S. cerevisiae cln2 rad14 strain, stronger effect = higher value
In short: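 cln2 rad14 yeast strain; compound exposure; growth inhibition read vs vehicle controls.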

[5] = NCI Yeast Anticancer Drug Screen. Data for the bub3 strain (AID 167); conditions: S. cerevisiae bub3 mutant strain, stronger effect = higher value
In short: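 Inhibition values come from growth of compound-treated mutant yeast normalised to vehicle-treated controls.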

[6] = NCI Yeast Anticancer Drug Screen. Data for the mlh1 rad18 strain (AID 175); conditions: S. cerevisiae mlh1 rad18 strain growth inhibition, stronger effect = higher value
In short: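 Yeast w/ defined DNA-repair lesions; compound exposure; growth vs vehicle controls → % inhibition.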

[7] = at 5.0 µM (retest, dose inferred, filed as 0.5)
[8] = at 50.0 µM (retest, dose inferred, filed as 5.0)

| Compound | growth inhibition [1, 7] [%] | growth inhibition [1, 8] | growth inhibition ([1]; at 50.0 µM) | growth inhibition [2, 7] [%] | growth inhibition [2, 8] | growth inhibition ([2]; at 50.0 µM) | growth inhibition [3, 7] [%] | growth inhibition [3, 8] | growth inhibition ([3]; at 50.0 µM) | growth inhibition [4, 7] [%] | growth inhibition [4, 8] | growth inhibition ([4]; at 50.0 µM) | growth inhibition [5, 7] | growth inhibition [5, 8] | growth inhibition ([5]; at 50.0 µM) | growth inhibition [6, 7] | growth inhibition [6, 8] | growth inhibition ([6]; at 50.0 µM) |
| --- | --- | --- | --- | --- | --- | --- | --- | --- | --- | --- | --- | --- | --- | --- | --- | --- | --- | --- |
| O=C(/C=C\c1ccccc1)/C=C/c1ccccc1 | 4 | 39% | 40.5% | -2 | 8% | 12.6% | 0 | 24% | 28.2% | -1 | 4% | -14.3% | 7% | 53% | 27.9% | -1% | 17% | 70.8% (active) |
| Cc1ccc(C(=O)C(F)(F)F)cc1 | -162 | -138% | 4.5% | -46 | -51% | -15.9% | -63 | -68% | -10.5% | -60 | -78% | 32.1% | -74% | -89% | -24.1% | -145% | -117% | 3.3% |
| COc1ccc2c(C)cc(N/N=C(\C)c3ccccn3)nc2c1 | 2 | 57% | 99.5% (active) | -3 | 51% | 99.7% (active) | 7 | 42% | 99.6% (active) | -6 | 28% | 99.5% (active) | 0% | 67% | 99.7% (active) | -2% | 57% | 99.5% (active) |
| COc1ccc(C2Cc3cc(OC)ccc3C2=O)cc1 (configuration not stated) | 13 | 94% (active) | 45.5% | 9 | 98% (active) | 29.4% | 17 | 95% (active) | 56.5% | 19 | 95% (active) | 23.6% | 32% | 97% (active) | 96% (active) | 10% | 97% (active) | 57.4% |
| O=C1C=C(c2ccccc2)O/C1=C\C(=O)c1ccc(Cl)cc1 | 48 | 48% | 89.3% (active) | 43 | 43% | 90.9% (active) | 54 | 54% | 86.4% (active) | 14 | 14% | 87.5% (active) | 22% | 22% | 88% (active) | 44% | 44% | 84.5% (active) |
| O=C1C(=O)N(c2ccccc2)N=C1N=Nc1ccccc1 | 4 | 33% | 90.4% (active) | 8 | 80% (active) | 86.7% (active) | 14 | 63% | 96.2% (active) | 2 | 43% | 41.8% | 14% | 73% (active) | 69% | 14% | 77% (active) | 56% |
| COc1cc2c(cc1OC)-c1nc(N)sc1CC2 | 2 | -4% | 86.8% (active) | -2 | -1% | 85.5% (active) | 2 | -23% | 81.8% (active) | -4 | 4% | 85.7% (active) | -2% | -4% | 85.8% (active) | -1% | 7% | 88.3% (active) |
| CSC(=N)N1N=C2/C(=C/c3ccccc3)CCC[C@H]2[C@H]1c1ccccc1 | -17 | -14% | 21.4% | -7 | -2% | -6.7% | -13 | 13% | 40.7% | -35 | 5% | -14.8% | -3% | 5% | 4.45% | -10% | 29% | 27.9% |
| CCOC(=O)/C(=C\c1ccc(Cl)cc1)C(C)=O | 31 | 98% (active) | 93.2% (active) | 49 | 99% (active) | 94.5% (active) | 33 | 98% (active) | 93.3% (active) | 29 | 98% (active) | 92% (active) | 79% (active) | 99% (active) | 92.2% (active) | 79% (active) | 98% (active) | 91.5% (active) |
